A selection: hits, their analogues and other compounds. The true share with any hit is near 4.1%.
MRP-1 activ: activators of MRP-1; H69AR cells + doxorubicin, viability rescue, CellTiter-Glo; viability increase, % at 10 µM; 0.61% of 140,000 active; AID 799;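 active = viability gain under doxorubicin at or above a set limit, the compound median plus 3 SD, cut at about 4.7% in these data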;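 note: MRP-1 overexpressing cells given doxorubicin 25 µM after compound pretreatment; 18-22 h compound pretreatment then 72 h with doxorubicin before readout; 0% = doxorubicin-only wells and 100% = vehicle-treated cells without doxorubicin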
Cav3 T inh: human Cav3.2 channel inhibition, primary screen | O95180 | Cav3.2-expressing cells, Fluo-4 calcium fluorescence FDSS; stronger effect = lower value | B-score at 10 µM | 4% of 100,000 active;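 active = single-dose well whose peak fluorescence ratio is a statistical outlier from its plate by either plate-standardised score or position-corrected B-score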
MRP resist rev: compounds reversing MRP-mediated drug resistance; 0.04% of 85,000 active; AID 602; H69AR cells + 2 uM doxorubicin, CellTiter-Glo, 72 h; differential viability (reversal), % at 10 µM;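 active = viability drop by adding the cancer drug above about 55%, with treated viability meeting a 40% cutoff, limit read from the data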;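 note: viability without doxorubicin minus viability with 2 µM doxorubicin for each compound; larger differential means the compound sensitizes cells more to doxorubicin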
Mac1 fbg inh: inhibitors of human CD11b/CD18 binding to fibrinogen. P05107+P11215. inhibition, % at 10 µM. K562 CD11b/CD18 adhesion to fibrinogen, ATPlite luminescence; Mn2+ added to activate the integrin. AID 1497. 0.54% of 93,000 active;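 active = primary inhibition of 50% or more at 10 µM, then 40% or more on retest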
CD11b adhes enh: enhancers of human CD11b/CD18 binding to fibrinogen. K562 CD11b/CD18 adhesion to fibrinogen, ATPlite luminescence. activation, % at 10 µM. 0.07% of 93,000 active. AID 1499;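 active = 10 µM primary screen giving 50% or more activity, confirmed by 40% or more on retest at that dose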
PTK2B oligo ant: blocks oligomerization of human Pyk2 in cells; 0.83% of 99,000 active; z-score (the deposit names both 25 µM and 10 µM); Q14289; Q293 cells, Pyk2 FERM NanoBiT luminescence; stronger effect = lower value; AID 1347419;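 active = Z-score of -3 or lower, scaled per plate to the spread of control and sample wells; inactive = z-score above -3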;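 note: negative z-score means lost luminescence so less FERM oligomerization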
* hit, by the source's call.

How did Cc1c(OCC(=O)OC(C)C)ccc2c3c(c(=O)oc12)CCC3 do in these assays?
MRP-1 activ: 4; Cav3 T inh: -1.5; MRP resist rev: 7; Mac1 fbg inh: 4; CD11b adhes enh: 7; PTK2B oligo ant: 1.3

What do the screens show for `CCc1cccc(NC(=O)CS(=O)Cc2nc(-c3ccc(C)cc3)oc2C)c1` (stereo unspecified)?
MRP-1 activ: -3; Cav3 T inh: -6.7*; MRP resist rev: 3; Mac1 fbg inh: 9; CD11b adhes enh: 6

Results for COc1ccc(-c2nnc(SC(C)C(=O)Nc3cccc(Cl)c3)o2)cc1 (stereo unspecified) ?
MRP-1 activ: 5.8*; Cav3 T inh: -2.6; MRP resist rev: -2; Mac1 fbg inh: 18; CD11b adhes enh: -4; PTK2B oligo ant: 2.2

What do the screens show for `CCc1c(C)nc(N)n2c(SCC(=O)Nc3ccccc3OC)nnc12`?
MRP-1 activ: 0; Cav3 T inh: 0.24; MRP resist rev: 3; Mac1 fbg inh: 5; CD11b adhes enh: -5; PTK2B oligo ant: -1.1

What do the screens show for `COc1ccc(-c2nnc(SCC(=O)c3ccc[nH]3)o2)cc1`?
MRP-1 activ: -1; Cav3 T inh: 0.72; Mac1 fbg inh: 6; CD11b adhes enh: -1; PTK2B oligo ant: 1.8

How did CCc1ccc(-c2nc(CN3CCC(C(=O)N4CCN(c5ccccc5)CC4)CC3)c(C)o2)cc1 do in these assays?
MRP-1 activ: -5; Cav3 T inh: -4; MRP resist rev: -8; Mac1 fbg inh: 26; CD11b adhes enh: -3; PTK2B oligo ant: -0.17

Results for CCCc1nc(SCC(=O)Nc2nnc(CC)s2)c2c(C)c(C)sc2n1 ?
MRP-1 activ: 0; Cav3 T inh: 0.25; PTK2B oligo ant: -3.7*

Results for Cn1c(NC(=O)c2ccccc2)c(-c2cccs2)c(=O)c2ccccc21 ?
MRP-1 activ: -4; Cav3 T inh: 0.005; MRP resist rev: 16; Mac1 fbg inh: 3; CD11b adhes enh: 8; PTK2B oligo ant: 0.67

What do the screens show for `COc1ccc2nc(Nc3nc(CSc4nc5ccccc5s4)cc(=O)[nH]3)nc(C)c2c1`?
Cav3 T inh: -1.4

Results for Oc1c(C(c2cccs2)N2CCN(c3cccc(Cl)c3)CC2)sc2ncnn12 (stereo unspecified) ?
MRP-1 activ: 11*; Cav3 T inh: -1.8; MRP resist rev: -23; Mac1 fbg inh: 12; CD11b adhes enh: -4

Results for CC(Sc1nnc(Cc2cccs2)n1C1CCCCC1)C(=O)N1CCc2ccccc21 (stereo unspecified) ?
MRP-1 activ: -2; Cav3 T inh: -6.5*; MRP resist rev: -6; Mac1 fbg inh: 4; CD11b adhes enh: 0; PTK2B oligo ant: 0.03

How did O=c1c([N+](=O)[O-])c(NC2CCCCC2)c2ccccc2n1-c1ccccc1 do in these assays?
MRP-1 activ: -2; Cav3 T inh: 0.18; MRP resist rev: -1; PTK2B oligo ant: -3.7*

How did CCOC(=O)c1[nH]c2ccccc2c1NC(=O)c1ccco1 do in these assays?
MRP-1 activ: -2; Cav3 T inh: -0.25; Mac1 fbg inh: -44; CD11b adhes enh: -5; PTK2B oligo ant: 0.31

What do the screens show for `Cc1ccc(-c2nc3ccccc3s2)cc1S(=O)(=O)N1CCOCC1`?
MRP-1 activ: 0; Cav3 T inh: -0.11; MRP resist rev: 5; Mac1 fbg inh: -37; CD11b adhes enh: -3; PTK2B oligo ant: -2.5

How did COC(=O)c1ccc(Oc2nc(N3CCCCC3)nc(N3CCOCC3)n2)cc1 do in these assays?
MRP-1 activ: 1; Cav3 T inh: -4.3*; MRP resist rev: -12; PTK2B oligo ant: 1.3

What do the screens show for `CCOc1ccc(NC(=O)CC2C(=O)N(CC)C(=S)N2CCNC(C)=O)cc1` (stereo unspecified)?
MRP-1 activ: -1

Results for N#CC(C(=O)NCc1ccco1)c1nc2ccccc2nc1N1CCOCC1 (stereo unspecified) ?
MRP-1 activ: -4; Cav3 T inh: -3.6*; MRP resist rev: -21; Mac1 fbg inh: 0; CD11b adhes enh: 2; PTK2B oligo ant: -1.2

What do the screens show for `CC(C)c1ccc(-c2cc(C(=O)N3N=C(C(F)F)CC3(O)C(F)F)c3ccccc3n2)cc1` (stereo unspecified)?
MRP-1 activ: -6; Cav3 T inh: -2.2; Mac1 fbg inh: 78*; CD11b adhes enh: -4; PTK2B oligo ant: -2.4

Results for Cc1cc(N2CCN(C(c3ccccc3)c3ccccc3)CC2)n2ncnc2n1 ?
MRP-1 activ: 0; Cav3 T inh: -2.7; MRP resist rev: 0; Mac1 fbg inh: 0; CD11b adhes enh: 2; PTK2B oligo ant: -0.87

What do the screens show for `O=C1CN(C(=O)COC(=O)c2ccc(N3CCCCCC3)c([N+](=O)[O-])c2)c2ccccc2N1`?
MRP-1 activ: -2; Mac1 fbg inh: 4; CD11b adhes enh: 0

What do the screens show for `CC1=CC(C)(C)N2C(=O)C3(C(C#N)=C(N)OC4=C3C(=O)CC(C)(C)C4)c3cccc1c32` (stereo unspecified)?
MRP-1 activ: 0; Cav3 T inh: -0.32; MRP resist rev: -7; Mac1 fbg inh: 0; CD11b adhes enh: -2

Results for O=C(CCCCCN1C(=O)c2ccccc2C1=O)NCCc1nc2ccccc2[nH]1 ?
MRP-1 activ: 0; Cav3 T inh: -0.52; MRP resist rev: 11; Mac1 fbg inh: -17; CD11b adhes enh: -3; PTK2B oligo ant: -0.87

What do the screens show for `Cc1ccc(/C(CSc2nccn2-c2ncc(C(F)(F)F)cc2Cl)=N\O)cc1`?
MRP-1 activ: -2; Cav3 T inh: -6.2*; Mac1 fbg inh: 12; CD11b adhes enh: 2; PTK2B oligo ant: -0.5

How did CCOc1ccc(OC(=O)NC(c2ccccc2)C(Cl)(Cl)Cl)cc1 (stereo unspecified) do in these assays?
MRP-1 activ: -3; Cav3 T inh: -3.5*; PTK2B oligo ant: -0.23

Results for O=C(Cn1ncc2c1-c1ccccc1OC2)Nc1cccc(Cl)c1 ?
MRP-1 activ: -1; Cav3 T inh: -5*; MRP resist rev: -13; Mac1 fbg inh: 3; CD11b adhes enh: -5

How did CC1(C)C(=O)Nc2ccccc2N1C(=O)COC(=O)C1CCCCC1 do in these assays?
MRP-1 activ: 0; Cav3 T inh: -5.6*; MRP resist rev: -9; Mac1 fbg inh: -2; CD11b adhes enh: -4; PTK2B oligo ant: 0.85

Results for Cc1ccc(NC(=O)CCNC(=O)c2ccc(Cl)cc2)cc1F ?
MRP-1 activ: 5.4*

How did COc1ccccc1C(=O)Nc1cc(Cl)ccc1O do in these assays?
MRP-1 activ: -2; Cav3 T inh: -0.47; MRP resist rev: -10; Mac1 fbg inh: 7; CD11b adhes enh: -4; PTK2B oligo ant: -2.4

Results for CN(C)CCCn1c(NC(=O)C2CCCCC2)nc2ccccc21 ?
MRP-1 activ: -1; Cav3 T inh: -3.6*; MRP resist rev: -8; Mac1 fbg inh: -14; CD11b adhes enh: -5; PTK2B oligo ant: -0.91
